Measurements: PubChem BioAssay (NCATS)
Values joined by “and” are separate entries in the source; they are usually repeats but may differ in a detail not shown here. Identical values can stand only once. Results filed as inconclusive are left out. Active and inactive are the calls of the source. Unless noted, calls come from the whole dose curve; as a rule, active = well fitted curve in the direction sought with a large enough effect; inconclusive = small, poorly fitted or top-dose-only effect, or another doubt; inactive = no such curve, though single readings can be large; an effect the other way counts as inactive or inconclusive.

Tests used:
[1] = test system: Zika virus NS2B-NS3 protease (unlinked complex); experiment: Primary screen GU Rhodamine qHTS for Zika virus inhibitors: Unlinked NS2B-NS3 protease assay (AID 1347159); note: % is set by controls: 0 for no effect and ±100 for the full control effect; nearly all actives have a fitted effect of over 60% in size
In short: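 A qHTS format was used, with compound concentrations ranging up to 114 microM. Each compound was preincubated with 25 nM NS2B-NS3 protease, and the substrate was then added at 1.5 microM. Curves were fitted with a 4-parameter Hill model.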

[2] = test system: Zika virus NS2B-NS3 protease (linked construct); experiment: Primary screen NINDS Rhodamine qHTS for Zika virus inhibitors (AID 1347160); note: nearly all actives have a fitted effect of over 55% in size
In short: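 Kinetic fluorescence (Ex 480 nm, Em 540 nm) over 15 min with 1.5 microM Rhodamine110 peptide and 25 nM linked protease.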

[3] = target: Calcium and integrin-binding protein 1 (Homo sapiens) (UniProt Q99828); experiment: Primary qHTS for Identification of Calcium Integrin Binding Protein 1 (CIB1) Competitor (AID 1508620);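 note: GST tagged CIB1 binding a fluorescein labelled alphaIIb integrin peptide tracer; top concentration of the series differs between compounds; % is set by controls: 0 for no effect and ±100 for the full control effect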
In short: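 Fluorescence polarization competition: GST-tagged CIB1 (1 uM final) preincubated with compound 15 min at room temperature, then FITC-labelled alphaIIb peptide (100 nM final) added. After 15 min at room temperature, polarization read at Ex 480/Em 540.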

[4] = target: Glutathione peroxidase 1 (Homo sapiens) (UniProt P07203); experiment: Primary qHTS Assay for Inhibitors of Recombinant Selenoprotein Glutathione Peroxidase 1 (GPX1) (AID 1845191); note: nearly all actives have a fitted effect of over 65% in size; for activity, negative = inhibition: % is set by controls: 0 for no effect and ±100 for the full control effect
In short: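 GR-coupled assay: compounds preincubated 30 min at room temperature with GPX1, then reaction started with CHP; final 10 nM GPX1, 1 mM GSH, 0.5 mM CHP, 0.5 mM NADPH, 100 nM GR, 0.01% BSA, pH 7.5 Tris buffer. NADPH fluorescence (340/450 nm) read at 0 and 15 min.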

[5] = target: Phospholipid hydroperoxide glutathione peroxidase GPX4 (Homo sapiens) (UniProt P36969); experiment: Primary qHTS Assay for Inhibitors of Recombinant Selenoprotein Glutathione Peroxidase 4 (GPX4) (AID 1845192); details: outcome: dose series up to 50 µM unless noted; note: % is set by controls: 0 for no effect and ±100 for the full control effect; nearly all actives have a fitted effect of over 65% in size
In short: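 GR-coupled assay: recombinant GPX4 preincubated 30 min with compound at room temperature; final 200 nM GPX4, 1 mM GSH, 0.5 mM cumene hydroperoxide, 0.5 mM NADPH, 100 nM GR, 0.01% BSA, pH 7.5 Tris. NADPH fluorescence (340/450 nm) read at 0 and 15 min.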

[6] = target: Luciferin 4-monooxygenase (Photinus pyralis) (UniProt P08659); experiment: Primary firefly luciferase (FLuc) qHTS assay for identification of artifact compounds. (AID 1845220); note: nearly all actives have a fitted effect of over 60% in size;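 for activity change, negative = inhibition: plate controls were DMSO vehicle for no effect and no enzyme for full effect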
In short: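 Titrated compounds were incubated 15 min at RT, protected from light, with luciferin and ATP at 10 uM; reaction started with 10 nM FLuc, luminescence imaged at 5 min, and concentration-response fitted by Hill equation.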

[7] = Primary fluorescence-based thiol-reactive (MSTI) qHTS assay for identification of artifact compounds. (AID 1845221);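 note: thiol-reactive compounds lower the probe fluorescence signal; nearly all actives have a fitted effect of over 65% in size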
In short: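 A multi-concentration qHTS design tested compounds against 4 uM MSTI, pH 7.4 phosphate-buffered saline. Plates were protected from light for 1 h at room temperature before imaging fluorescence.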

[8] = test system: Nanoluciferase (engineered Oplophorus gracilirostris luciferase); experiment: Primary Nanoluciferase (NLuc) qHTS assay for identification of artifact compounds. (AID 1845222);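 note: NLuc secreted into diluted conditioned medium of S16 cells; 0% = DMSO and -100% = no enzyme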
In short: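 qHTS format, against NLuc in S16 cell-conditioned medium. Nano-Glo substrate 1:100 was added after 15 min at room temperature. Luminescence was taken after a further 5 min.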

[9] = test system: CASKI; experiment: Primary qHTS to identify gynecologic anti-cancer compounds using libraries of approved drugs and bioactive compounds (AID 1345084); details: Gynecologic cancer cell panel viability, ATPlite luminescence, 48 h; series mostly up to 57.5 µM; note: nearly all actives have a fitted effect of over 55% in size; note: potency is the fitted concentration of half-maximal effect; for activity change, negative = cytotoxicity: % is set by controls: 0 for no effect and ±100 for the full control effect
In short: (§1)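 ATP-based viability (ATPlite), 1,000 cells/well, 16 h pre-incubation, 48 h compound at 37 C, 5% CO2, 15 min RT before read.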

[10] = test system: Es-2; experiment: as above; details: Gynecologic cancer cell panel viability, ATPlite luminescence, 48 h; series mostly up to 57.5 µM
In short: as §1

[11] = test system: HeLa; experiment: as above; details: Gynecologic cancer cell panel viability, ATPlite luminescence, 48 h; series mostly up to 57.5 µM
In short: as §1

[12] = test system: Hek293T; experiment: as above; details: Gynecologic cancer cell panel viability, ATPlite luminescence, 48 h, control line for the selectivity index; series mostly up to 57.5 µM
In short: as §1

[13] = test system: JEG-3; experiment: as above; details: Gynecologic cancer cell panel viability, ATPlite luminescence, 48 h; series mostly up to 57.5 µM
In short: as §1

[14] = test system: OV90; experiment: as above; details: Gynecologic cancer cell panel viability, ATPlite luminescence, 48 h; series mostly up to 57.5 µM
In short: as §1

[15] = test system: Tov112D; experiment: as above; details: Gynecologic cancer cell panel viability, ATPlite luminescence, 48 h; series mostly up to 57.5 µM
In short: as §1

[16] = P-glycoprotein substrates identified in KB-8-5-11 adenocarcinoma cell line, qHTS therapeutic library screen (AID 1346987); note: nearly all actives have a fitted effect of over 65% in size; note: potency is the fitted concentration of half-maximal effect
In short: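 P-gp-mediated resistance screen: KB-8-5-11 cells treated 72 h with compounds in dose-response. CellTiter-Glo viability.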

[17] = Primary qHTS for inhibitors of nuclear receptor binding SET domain protein 2 (NSD2) in an isogenic RCH-ACV NSD2 p.E1099K mutant (9B) (AID 1645876); note: potency is the fitted concentration of half-maximal effect; nearly all actives have a fitted effect of over 70% in size
[18] = Primary qHTS for inhibitors of nuclear receptor binding SET domain protein 2 (NSD2) in an RCH-ACV wild type WT cells (2C) (AID 1645877); note: potency is the fitted concentration of half-maximal effect; nearly all actives have a fitted effect of over 70% in size
[19] = qHTS drug screen for cell cycle checkpoint inhibitors in PARPi-resistant BRCA-mutant ovarian cancer cell lines. (AID 1963452; calls by dose curve); details: PEO1/OlaR viability, CellTiter-Glo luminescence, 96 h, stronger effect = lower value
In short: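 PEO1, PEO4 and PEO1/OlaR ovarian cancer cells, 600 per well, exposed 96 h at 37C to a dilution series. Viability read by CellTiter-Glo luminescence, normalized to DMSO and empty wells; activity summarized as Z-AUC.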

[20] = test system: C33A; experiment: Primary qHTS to identify gynecologic anti-cancer compounds using libraries of approved drugs and bioactive compounds (AID 1345084); details: Gynecologic cancer cell panel viability, ATPlite luminescence, 48 h; series mostly up to 57.5 µM; note: nearly all actives have a fitted effect of over 55% in size; note: potency is the fitted concentration of half-maximal effect; for activity change, negative = cytotoxicity: % is set by controls: 0 for no effect and ±100 for the full control effect
In short: as §1

[21] = measured here: PEO1 parental Z-AUC

Chain of Glutathione peroxidase 1 (Homo sapiens) (P07203 whole entry, looked up): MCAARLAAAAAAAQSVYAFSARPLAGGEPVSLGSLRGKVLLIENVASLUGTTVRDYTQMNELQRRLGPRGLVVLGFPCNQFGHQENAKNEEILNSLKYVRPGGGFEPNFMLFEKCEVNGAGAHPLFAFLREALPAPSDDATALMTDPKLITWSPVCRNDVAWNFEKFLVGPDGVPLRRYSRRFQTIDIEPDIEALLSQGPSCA
Chain of Phospholipid hydroperoxide glutathione peroxidase GPX4 (Homo sapiens) (P36969 whole entry, looked up): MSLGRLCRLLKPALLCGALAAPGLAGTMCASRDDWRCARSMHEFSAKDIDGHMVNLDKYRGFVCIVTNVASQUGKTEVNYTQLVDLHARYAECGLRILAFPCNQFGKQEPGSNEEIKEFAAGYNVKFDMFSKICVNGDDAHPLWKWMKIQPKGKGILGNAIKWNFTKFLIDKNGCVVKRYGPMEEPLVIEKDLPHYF
Chain of Calcium and integrin-binding protein 1 (Homo sapiens) (Q99828 whole entry, looked up): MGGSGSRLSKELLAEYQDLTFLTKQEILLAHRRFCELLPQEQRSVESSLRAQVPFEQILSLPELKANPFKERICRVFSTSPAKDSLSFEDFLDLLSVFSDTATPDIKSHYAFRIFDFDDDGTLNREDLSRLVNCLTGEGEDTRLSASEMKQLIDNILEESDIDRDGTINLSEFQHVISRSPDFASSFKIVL

CCOP(=O)(Cc1ccc(C(=O)Nc2ccc(Br)cc2C#N)cc1)OCC
inactive: Potency [1] | Potency [2] | outcome [3] | Potency [4] | Potency [5] | Potency [6] | Potency [7] | Potency [8] | Potency [9] | Potency [10] | Potency [11] | Potency [12] | Potency [13] | Potency [14] | Potency [15]

CC[C@]1(O)C[C@H]2CN(CCC3C(=Nc4ccccc43)[C@@](C(=O)OC)(c3cc4c(cc3OC)N(C)[C@H]3[C@@](O)(C(N)=O)[C@H](O)[C@]5(CC)C=CCN6CC[C@]43[C@@H]65)C2)C1 (stereo not given in full)
inactive: Potency [2] | outcome [3] | Potency [5] | Potency [6] | Potency [8]
active: Potency [16] 3.66 µM | Potency [17] 0.0515 µM | Potency [18] 0.023 µM | Potency [9] 0.199 µM | Potency [10] 0.794 µM | Potency [11] 0.398 µM | Potency [13] 0.1 µM | Potency [14] 5.01 µM | Potency [15] 0.1 µM

FC(F)(F)c1ccc(CNc2ccc(Cc3c[nH]c4ncccc34)cn2)cc1
active: Potency [17] 16.3 µM and 10.5 µM | Potency [18] 14.5 µM and 8.33 µM
-0.926: Z-AUC ([19]; measured here: PEO4 Z-AUC)
-1.25: Z-AUC [19, 21]
inactive: Potency [1] | Potency [2] | outcome [3] | Potency [4] | Potency [6] | Potency [7] | Potency [8] | Z-AUC [19] -0.674 | Potency [10] | Potency [13] | Potency [14]

COc1cc2nc(N3CCN(C)CC3)nc(NC3CCN(Cc4ccccc4)CC3)c2cc1OC
active: Potency [16] 16.4 µM | Potency [17] 6.49 µM | Potency [18] 5.78 µM | Potency [14] 22.4 µM
inactive: Potency [1] | Potency [2] | outcome [3] | Potency [4] | Potency [6] | Potency [7] | Potency [8] | Potency [20] | Potency [11] | Potency [12]

NC(=Nc1ccc(CCNCc2cccc(Cl)c2)cc1)c1cccs1
inactive: Potency [1] | Potency [2] | outcome [3] | Potency [4] | Potency [5] | Potency [6] | Potency [7] | Potency [8] | Potency [10] | Potency [11] | Potency [12] | Potency [15]
active: Potency [16] 23.1 µM | Potency [17] 11.5 µM | Potency [18] 11.5 µM

N#Cc1cccc(C#N)c1-c1nc2c3ccccc3c3cc(Cl)ccc3c2[nH]1
active: Potency [16] 23.1 µM | Potency [17] 10.3 µM | Potency [18] 10.3 µM
inactive: Potency [1] | Potency [2] | outcome [3] | Potency [5] | Potency [6] | Potency [7] | Potency [8] | Potency [9] | Potency [10] | Potency [12] | Potency [13] | Potency [14] | Potency [15]

C[C@@H]1CCNC(=O)c2cc3ccc(C(=O)Nc4nc5ccccc5n4CCCN(C)C)cc3n21
active: Potency [17] 16.3 µM | Potency [18] 14.8 µM
-1.11: Z-AUC ([19]; measured here: PEO4 Z-AUC)
inactive: Potency [16] | Potency [1] | Potency [2] | outcome [3] | Potency [4] | Potency [5] | Potency [6] | Potency [7] | Potency [8] | Z-AUC [19] -0.825 | Potency [10] | Potency [11] | Potency [12]
-0.925: Z-AUC [19, 21]

Cc1[nH]c(/C=C2\C(=O)Nc3ccc(F)cc32)c(C)c1C(=O)NC[C@H](O)CN1CCOCC1
active: Potency [17] 6.49 µM and 9.34 µM
inactive: Potency [1] | Potency [2] | outcome [3] | Potency [4] | Potency [5] | Potency [6] | Potency [20] | Potency [9] | Potency [12] | Potency [13] | Potency [14] | Potency [15]

COC(=O)/C=C/C(=O)N(O)CCCCNCc1ccc(COC(=O)Nc2cccc3ccccc23)cc1
inactive: Potency [1] | Potency [2] | outcome [3] | Potency [5] | Potency [6] | Potency [7] | Potency [8] | Potency [11] | Potency [13] | Potency [14] | Potency [15]
active: Potency [17] 9.34 µM

COc1cc(N2CCN(C)CC2)ccc1Nc1nccc(-c2cn(C)c3cnccc23)n1
active: Potency [16] 16.4 µM | Potency [17] 7.28 µM and 8.33 µM | Potency [18] 5.15 µM and 4.17 µM
inactive: Potency [1] | outcome [3] | Potency [4] | Potency [5] | Potency [6] | Potency [8] | Z-AUC [19] -0.0606 | Potency [11] | Potency [12] | Potency [13] | Potency [15]
0.437: Z-AUC ([19]; measured here: PEO4 Z-AUC)
0.299: Z-AUC [19, 21]

N#Cc1ccc2c(c1)CCN(CCC1CCC(NC(=O)c3ccnc4ccccc34)CC1)C2 (stereo not given)
inactive: Potency [1] | Potency [2] | Potency [6] | Potency [7] | Potency [8] | Potency [9] | Potency [10] | Potency [11] | Potency [12] | Potency [13] | Potency [15]

Fc1ccc(C2CCNC[C@H]2COc2ccc3c(c2)OCO3)cc1 (stereo not given in full)
inactive: Potency [1] | Potency [2] | outcome [3] | Potency [6] | Potency [7] | Potency [8] | Potency [11] | Potency [12] | Potency [13] | Potency [15]
active: Potency [17] 18.3 µM | Potency [10] 22.4 µM

CC1CCC2(NC1)OC1CC3C4CC=C5CC(O[C@@H]6O[C@H](CO)[C@@H](O[C@@H]7O[C@@H](C)[C@H](O)[C@@H](O)[C@H]7O)[C@H](O)[C@H]6O[C@@H]6O[C@@H](C)[C@H](O)[C@@H](O)[C@H]6O)CCC5(C)C4CCC3(C)C1C2C (stereo not given in full)
inactive: Potency [1] | Potency [2] | outcome [3] | Potency [4] | Potency [5] | activity change, negative = inhibition [6] -5.29% [at 11.6 µM] | activity change, negative = thiol reactive [7] 179% [at 11.5 µM] | activity, negative = inhibition [8] -1.63% [at 11.6 µM] | activity change, negative = cytotoxicity [9] -25.1% [at 11.6 µM] | activity change, negative = cytotoxicity [11] -18.6% [at 11.6 µM] | activity change, negative = cytotoxicity [12] -11.9% [at 11.6 µM] | activity change, negative = cytotoxicity [13] 4.54% [at 11.6 µM] | activity change, negative = cytotoxicity [15] -18.2% [at 11.6 µM]
active: Potency [17] 3.46 µM | Potency [18] 3.88 µM
